Data reported in publication PMC11062922 (Nature Chemical Biology, 2023).
Read-outs that look alike come from different tables or passages of the source.

Tests used:
[1] = test system: AKT3; design: species or system human, MV4-11 + K-562 + COLO205 + SK-N-BE2 + OVCAR-8; conditions: read-out: apparent Kd, n = 1
[2] = test system: MAPK10; design: species or system human, MV4-11 + K-562 + COLO205 + SK-N-BE2 + OVCAR-8; conditions: read-out: apparent Kd; compound concentrations: 100 nM and 1000 nM (sheet 'Samples'), CATDS: 0.16061628875685399; n = 1
[3] = test system: MAPK14; design: species or system human, MV4-11 + K-562 + COLO205 + SK-N-BE2 + OVCAR-8; conditions: read-out: apparent Kd, compound concentrations: 100 nM and 1000 nM (sheet 'Samples'), n = 1
[4] = test system: MAPK9; design: species or system human, MV4-11 + K-562 + COLO205 + SK-N-BE2 + OVCAR-8; conditions: read-out: apparent Kd; compound concentrations: 100 nM and 1000 nM (sheet 'Samples'), CATDS: 0.111534825966063; n = 1
[5] = test system: NLK; design: species or system human, MV4-11 + K-562 + COLO205 + SK-N-BE2 + OVCAR-8; conditions: read-out: apparent Kd; compound concentrations: 100 nM and 1000 nM (sheet 'Samples'), CATDS: 0.289538211789438; n = 1
[6] = test system: PRKCQ; design: species or system human, MV4-11 + K-562 + COLO205 + SK-N-BE2 + OVCAR-8; conditions: read-out: apparent Kd; compound concentrations: 100 nM and 1000 nM (sheet 'Samples'), CATDS: 0.10805556024324001; n = 1
[7] = test system: PRKCZ; design: species or system human, MV4-11 + K-562 + COLO205 + SK-N-BE2 + OVCAR-8; conditions: read-out: apparent Kd; compound concentrations: 100 nM and 1000 nM (sheet 'Samples'), CATDS: 0.11125426430481999; n = 1
[8] = test system: ARAF; design: species or system human, MV4-11 + K-562 + COLO205 + SK-N-BE2 + OVCAR-8; conditions: read-out: apparent Kd; compound concentrations: 100 nM and 1000 nM (sheet 'Samples'), CATDS: 5.7058151547421603E-2; n = 1
[9] = test system: AURKB; design: species or system human, MV4-11 + K-562 + COLO205 + SK-N-BE2 + OVCAR-8; conditions: read-out: apparent Kd, n = 1
[10] = test system: CDK10; design: species or system human, MV4-11 + K-562 + COLO205 + SK-N-BE2 + OVCAR-8; conditions: read-out: apparent Kd; compound concentrations: 100 nM and 1000 nM (sheet 'Samples'), CATDS: 4.7356603246951401E-2; n = 1
[11] = test system: EIF2AK1; design: species or system human, MV4-11 + K-562 + COLO205 + SK-N-BE2 + OVCAR-8; conditions: read-out: apparent Kd; compound concentrations: 100 nM and 1000 nM (sheet 'Samples'), CATDS: 9.9444074650609393E-2; n = 1
[12] = test system: FN3K; design: species or system human, MV4-11 + K-562 + COLO205 + SK-N-BE2 + OVCAR-8; conditions: read-out: apparent Kd; compound concentrations: 100 nM and 1000 nM (sheet 'Samples'), CATDS: 5.2169605073521003E-2; n = 1
[13] = test system: ICK; design: species or system human, MV4-11 + K-562 + COLO205 + SK-N-BE2 + OVCAR-8; conditions: read-out: apparent Kd; compound concentrations: 100 nM and 1000 nM (sheet 'Samples'), CATDS: 4.7896181585756002E-2; n = 1
[14] = test system: LATS1; design: species or system human, MV4-11 + K-562 + COLO205 + SK-N-BE2 + OVCAR-8; conditions: read-out: apparent Kd; compound concentrations: 100 nM and 1000 nM (sheet 'Samples'), CATDS: 4.4770495584516998E-2; n = 1
[15] = test system: MAP2K5; design: species or system human, MV4-11 + K-562 + COLO205 + SK-N-BE2 + OVCAR-8; conditions: read-out: apparent Kd; compound concentrations: 100 nM and 1000 nM (sheet 'Samples'), CATDS: 0.11655274425704; n = 1
[16] = test system: MAP3K2; design: species or system human, MV4-11 + K-562 + COLO205 + SK-N-BE2 + OVCAR-8; conditions: read-out: apparent Kd; compound concentrations: 100 nM and 1000 nM (sheet 'Samples'), CATDS: 4.6082371307615597E-2; n = 1
[17] = test system: MAP3K4; design: species or system human, MV4-11 + K-562 + COLO205 + SK-N-BE2 + OVCAR-8; conditions: read-out: apparent Kd; compound concentrations: 100 nM and 1000 nM (sheet 'Samples'), CATDS: 4.8228704879059399E-2; n = 1
[18] = test system: MAP4K1; design: species or system human, MV4-11 + K-562 + COLO205 + SK-N-BE2 + OVCAR-8; conditions: read-out: apparent Kd; compound concentrations: 100 nM and 1000 nM (sheet 'Samples'), CATDS: 4.8558197444370697E-2; n = 1
[19] = test system: MAP4K2; design: species or system human, MV4-11 + K-562 + COLO205 + SK-N-BE2 + OVCAR-8; conditions: read-out: apparent Kd; compound concentrations: 100 nM and 1000 nM (sheet 'Samples'), CATDS: 5.6009475369740498E-2; n = 1
[20] = test system: MAP4K3; design: species or system human, MV4-11 + K-562 + COLO205 + SK-N-BE2 + OVCAR-8; conditions: read-out: apparent Kd; compound concentrations: 100 nM and 1000 nM (sheet 'Samples'), CATDS: 7.0202424980237099E-2; n = 1
[21] = test system: NEK1; design: species or system human, MV4-11 + K-562 + COLO205 + SK-N-BE2 + OVCAR-8; conditions: read-out: apparent Kd; compound concentrations: 100 nM and 1000 nM (sheet 'Samples'), CATDS: 8.0496381389801502E-2; n = 1
[22] = test system: NEK2; design: species or system human, MV4-11 + K-562 + COLO205 + SK-N-BE2 + OVCAR-8; conditions: read-out: apparent Kd; compound concentrations: 100 nM and 1000 nM (sheet 'Samples'), CATDS: 4.3015896259207202E-2; n = 1
[23] = test system: PKMYT1; design: species or system human, MV4-11 + K-562 + COLO205 + SK-N-BE2 + OVCAR-8; conditions: read-out: apparent Kd; compound concentrations: 100 nM and 1000 nM (sheet 'Samples'), CATDS: 4.44842965705885E-2; n = 1
[24] = test system: PTK6; design: species or system human, MV4-11 + K-562 + COLO205 + SK-N-BE2 + OVCAR-8; conditions: read-out: apparent Kd; compound concentrations: 100 nM and 1000 nM (sheet 'Samples'), CATDS: 5.5693628002095402E-2; n = 1
[25] = test system: RAF1; design: species or system human, MV4-11 + K-562 + COLO205 + SK-N-BE2 + OVCAR-8; conditions: read-out: apparent Kd; compound concentrations: 100 nM and 1000 nM (sheet 'Samples'), CATDS: 4.9993718202349699E-2; n = 1
[26] = test system: ATM; design: species or system human, MV4-11 + K-562 + COLO205 + SK-N-BE2 + OVCAR-8; conditions: read-out: apparent Kd; compound concentrations: 100 nM and 1000 nM (sheet 'Samples'), CATDS: 0.38559803360956002; n = 1
[27] = test system: FLT4; design: species or system human, MV4-11 + K-562 + COLO205 + SK-N-BE2 + OVCAR-8; conditions: read-out: apparent Kd; compound concentrations: 100 nM and 1000 nM (sheet 'Samples'), CATDS: 0.25804604622039201; n = 1
[28] = test system: MYLK3; design: species or system human, MV4-11 + K-562 + COLO205 + SK-N-BE2 + OVCAR-8; conditions: read-out: apparent Kd; compound concentrations: 100 nM and 1000 nM (sheet 'Samples'), CATDS: 0.16564230425287901; n = 1
[29] = test system: TTN; design: species or system human, MV4-11 + K-562 + COLO205 + SK-N-BE2 + OVCAR-8; conditions: read-out: apparent Kd; compound concentrations: 100 nM and 1000 nM (sheet 'Samples'), CATDS: 0.28618499292255201; n = 1
[30] = test system: BMP2K; design: species or system human, MV4-11 + K-562 + COLO205 + SK-N-BE2 + OVCAR-8; conditions: read-out: apparent Kd; compound concentrations:100 nM and 1000 nM (sheet 'Samples'); n = 1
[31] = test system: CSNK2A1;CSNK2A3; design: species or system human, MV4-11 + K-562 + COLO205 + SK-N-BE2 + OVCAR-8; conditions: read-out: apparent Kd; compound concentrations:100 nM and 1000 nM (sheet 'Samples'); n = 1
[32] = test system: CSNK2A2; design: species or system human, MV4-11 + K-562 + COLO205 + SK-N-BE2 + OVCAR-8; conditions: read-out: apparent Kd; compound concentrations:100 nM and 1000 nM (sheet 'Samples'); n = 1
[33] = test system: JAK1; design: species or system human, MV4-11 + K-562 + COLO205 + SK-N-BE2 + OVCAR-8; conditions: read-out: apparent Kd; compound concentrations:100 nM and 1000 nM (sheet 'Samples'); n = 1
[34] = target: Q6ZSR9 (human, UniProt Q6ZSR9); design: species or system MV4-11 + K-562 + COLO205 + SK-N-BE2 + OVCAR-8; conditions: read-out: apparent Kd; compound concentrations:100 nM and 1000 nM (sheet 'Samples'); n = 1
[35] = test system: AKT2; design: species or system human, MV4-11 + K-562 + COLO205 + SK-N-BE2 + OVCAR-8; conditions: read-out: apparent Kd; compound concentrations: 100 nM and 1000 nM (sheet 'Samples'), CATDS: 0.183770633421974; n = 1
[36] = test system: CSNK1D; design: species or system human, MV4-11 + K-562 + COLO205 + SK-N-BE2 + OVCAR-8; conditions: read-out: apparent Kd; compound concentrations: 100 nM and 1000 nM (sheet 'Samples'), CATDS: 0.20295054988008099; n = 1
[37] = test system: DYNC1LI1; design: species or system human, MV4-11 + K-562 + COLO205 + SK-N-BE2 + OVCAR-8; conditions: read-out: apparent Kd; compound concentrations: 100 nM and 1000 nM (sheet 'Samples'), CATDS: 0.215188969129953; n = 1
[38] = test system: NQO1; design: species or system human, MV4-11 + K-562 + COLO205 + SK-N-BE2 + OVCAR-8; conditions: read-out: apparent Kd; compound concentrations: 100 nM and 1000 nM (sheet 'Samples'), CATDS: 0.18936127019719301; n = 1
[39] = compound concentrations:100 nM and 1000 nM (sheet 'Samples')

Chain of Q6ZSR9 (Q6ZSR9 whole entry, looked up): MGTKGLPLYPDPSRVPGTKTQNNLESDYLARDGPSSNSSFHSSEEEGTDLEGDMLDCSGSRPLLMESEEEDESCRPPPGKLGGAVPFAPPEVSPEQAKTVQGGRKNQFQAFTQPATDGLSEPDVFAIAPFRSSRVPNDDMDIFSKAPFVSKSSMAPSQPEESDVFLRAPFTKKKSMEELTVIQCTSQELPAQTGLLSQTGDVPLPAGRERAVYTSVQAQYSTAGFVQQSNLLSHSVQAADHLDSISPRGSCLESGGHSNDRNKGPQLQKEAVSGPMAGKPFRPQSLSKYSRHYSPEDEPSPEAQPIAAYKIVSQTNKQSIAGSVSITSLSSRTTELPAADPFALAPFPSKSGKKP

O=c1c(Oc2ccc(F)cc2F)cc2cnc(NC3CCOCC3)nc2n1C1CC1 [RO4399247-000]
potency estimated from few doses ([1]; compound concentrations: 100 nM and 1000 nM (sheet 'Samples'), CATDS: 0.120130462725208): 1.39 µM
potency estimated from few doses [2]: 0.69 µM
potency estimated from few doses ([3]; CATDS: 0.26404764630767302): 0.279 µM
potency estimated from few doses [4]: 1.74 µM
potency estimated from few doses [5]: 0.242 µM
potency estimated from few doses [6]: 1.93 µM
potency estimated from few doses [7]: 1.75 µM

Cc1ccccc1CC(=O)N1CCc2cc(-c3cn(C)c4ncnc(N)c34)ccc21 [GSK2603346A]
potency estimated from few doses [8]: 0.942 µM
potency estimated from few doses ([9]; compound concentrations: 100 nM and 1000 nM (sheet 'Samples'), CATDS: 7.6313270646160003E-2): 0.547 µM
potency estimated from few doses [10]: 1.45 µM
potency estimated from few doses [11]: 0.36 µM
potency estimated from few doses [12]: 1.14 µM
potency estimated from few doses [13]: 1.41 µM
potency estimated from few doses [14]: 1.68 µM
potency estimated from few doses [15]: 0.287 µM
potency estimated from few doses [16]: 1.55 µM
potency estimated from few doses [17]: 1.38 µM
potency estimated from few doses [18]: 1.36 µM
potency estimated from few doses [19]: 0.979 µM
potency estimated from few doses [20]: 0.632 µM
potency estimated from few doses [21]: 0.501 µM
potency estimated from few doses [22]: 1.89 µM
potency estimated from few doses [23]: 1.71 µM
potency estimated from few doses [24]: 0.991 µM
potency estimated from few doses [25]: 1.26 µM

CCN(CC)S(=O)(=O)c1ccc(OC)c(Nc2ncc(-c3ccccc3)o2)c1 [GW572401X]
potency estimated from few doses [26]: 0.233 µM
potency estimated from few doses [27]: 0.495 µM
potency estimated from few doses [28]: 1.94 µM
potency estimated from few doses [29]: 0.399 µM

NC(=O)Nc1sc(-c2ccc(F)cc2)cc1C(N)=O [GW789449X]
potency estimated from few doses [1, 39]: 1.83 µM
potency estimated from few doses [9, 39]: 1.31 µM
potency estimated from few doses [30]: 1.26 µM
potency estimated from few doses [31]: 1.73 µM
potency estimated from few doses [32]: 1.13 µM
potency estimated from few doses [33]: 0.711 µM
potency estimated from few doses [34]: 1.37 µM

CSc1nccc(-c2c(-c3ccc(F)cc3)ncn2CCCN2CCOCC2)n1.Cl [SB-217146-A]
potency estimated from few doses [35]: 2.14 µM
potency estimated from few doses [36]: 1.74 µM
potency estimated from few doses [37]: 1.56 µM
potency estimated from few doses ([3]; CATDS: 0.21262407645477699): 1.59 µM
potency estimated from few doses [38]: 2.01 µM
